Source: PubChem BioAssay (National Center for Advancing Translational Sciences (NCATS))
Pf Dd2 growth – inhibitors of Plasmodium falciparum Dd2 growth. 4.3% of 120,000 active. Potency, µM (titrated, usually from 28.9 µM), most hits filed as inhibitors. AID 1347417. P. falciparum Dd2 growth, SYBR Green, 72 h; active means well fitted inhibition curve with a large enough effect; further: nearly all actives have a fitted effect of over 65% in size
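Infected erythrocytes (Dd2, 0.3% parasitemia, 2.5% hematocrit final) are added to compound in RPMI-1640/Albumax II medium, grown 72 h at 37C in low oxygen, then lysed with saponin/Triton-X containing SYBR Green and read by fluorescence.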
Each line names hits and unclear results; the compound was inactive in the other large screens; ! = repeats disagree. The full list was thinned out, with hits kept by preference.

O=C1NCc2ccccc2CC12CCN(Cc1ccsc1)C2 (centres undefined)	none
CCCCNC(=O)C1CCN(C(=O)c2ncn3c2COC(c2ccc(F)cc2)C3)CC1 (centres undefined)	none
CC(Oc1ccc(CN2CCN(CCS(C)(=O)=O)CC2)cc1)C(=O)O (centres undefined)	none
CC(=O)NC1(C)CCN(Cc2ccc(-c3ccc([S+](C)(=O)[O-])cc3)cc2)C1 (centres undefined)	none
CN1C(=O)C2(SCC(=O)N2c2cccc(C(F)(F)F)c2)c2ccccc21 (centres undefined)	none
CCc1cccc(-n2c(=O)c3cccnc3n2CC(=O)NCc2ccc(C)cc2)c1	Pf Dd2 growth 1.12µM
C[C@@H](NC(=O)Nc1ccccc1)c1onc(-c2ccc(F)cc2)c1C(=O)O	none
Cc1ccc(-c2nc3cc(Cl)ccc3o2)cc1NC(=O)c1cc([N+](=O)[O-])ccc1N1CCOCC1	none
CCCN1CCCC2(CCN(C(=O)c3cc(CC)[nH]c(=O)c3)C2)C1=O (centres undefined)	none
COc1ccc(-c2ccccc2NC(=O)C2CCCN(CC=C(C)C)C2)cc1 (centres undefined)	Pf Dd2 growth 7.9µM
Cc1cc(C)cc(NC(=O)Cn2c(N3CCCCC3)nc(C)c(C)c2=O)c1	none
CC(=O)N1CCCC(C(=O)N2CCC(Cc3noc(C)n3)CC2)C1 (centres undefined)	none
CC12CN3CC(C)(CN(C1)C3c1ccc(OCc3ccccc3)cc1)C2=O (centres undefined)	none
COc1cccc(C(=O)N2CCCN(c3cc(-c4ccc(Cl)cc4)[nH]n3)CC2)c1	Pf Dd2 growth 4µM
COCCN1C(=O)c2ccccc2C(C(=O)NCc2ccccc2)C12CCCCC2 (centres undefined)	none
C=CCN1CCN(C(=O)[C@@H]2C[C@@H](O)CN2C2CCN(C(=O)c3cccc(OC)c3)CC2)CC1	none
COc1ccc2cc1Nc1ccc(cc1)C[C@H](NCc1ccc(O)cc1)C(=O)N(C)[C@H](C(=O)NCCOc1ccccc1)C2	Pf Dd2 growth 2.51µM
CN(CC1CCOCC1)C(=O)Nc1ccccc1C(F)(F)F	none
COc1ccc(-c2nnc3n2CCN(C(=O)c2cccc(Cl)c2)C3)cc1	none
COc1ccc(-c2nc(C)nc3c2CCN(CC2CC2)CC3)cc1	none
COCC1CCN(C(=O)c2coc(COc3cccc(F)c3)n2)C1 (centres undefined)	none
Cc1ccc(S(=O)(=O)c2nnn3c2nc(N2CCC(C(N)=O)CC2)c2cc(Cl)ccc23)cc1C	none
c1coc(-c2nc3ccncc3[nH]2)c1	none
COc1cccc(CN2CCC3(C2)C(=O)N(C)C(=O)N3C)c1 (centres undefined)	none
Cc1ccc(C(=O)N2CCCC(c3nn(-c4ccccc4)c(=O)[nH]3)C2)cc1 (centres undefined)	none
O=C(NC1CCCCC1)[C@@H]1Cc2nc[nH]c2CN1Cc1ccc(Cl)cc1	Pf Dd2 growth 13µM
CCc1cccc(NC(=O)c2cc3c(=O)oc4ccc(C)cc4c3s2)c1	none
COc1cccc(N2CCN(C(=O)CCc3conc3-c3ccccc3)CC2)c1	none
CCNc1sc(S(C)(=O)=O)nc1S(=O)(=O)c1ccc(C)cc1	none
Cn1c(SCC(=O)Nc2nc3ccccc3s2)ncc(C(=O)Nc2ccccc2)c1=O	none
COc1ccc(Cl)cc1-c1ccc2c(c1)C(=O)N1CCN(C(=O)CN)C[C@H]1C(=O)N2	none
Clc1cccc(Nc2cnc3ccc(N4CCOCC4)nn23)c1	none
CC(C)NC(=O)NC1CC2(CCN(Cc3ccc(O)cc3)CC2)c2ccccc21 (centres undefined)	Pf Dd2 growth 2.8µM
CC(C)c1ccc(CC(=O)N2CCCc3ncc(C(=O)Nc4ccc5[nH]ccc5c4)cc32)cc1	none
CCCCc1ccc(NC(=O)CN2C(=O)NC(c3ccc(C)cc3)C3=C2COC3=O)cc1 (centres undefined)	none
CCOc1ccc(S(=O)(=O)c2c(C(=O)c3ccc(C)c(C)c3)cnc3ccccc23)cc1	Pf Dd2 growth 7.94µM
CCOc1ccccc1NC(=O)Cn1c(=O)c(-c2noc(CC)n2)c2n(c1=O)CCCC2	none
COCCN(CCOC)c1ncnc2c1c(-c1ccccc1)cn2-c1ccc(C)c(Cl)c1	Pf Dd2 growth 11µM
CCNC(=O)c1cccnc1OC1CCN(Cc2ccccn2)C1 (centres undefined)	none
CCN1c2cc(C(=O)NCc3cccc(Cl)c3)ccc2C(=O)N2CCCCCC21 (centres undefined)	none
Fc1ccc2nc(CO[C@H]3CN(Cc4cccnc4)C[C@H]3F)[nH]c2c1	none
O=C(NC1CC1)c1ccc2nnc(C3CC3)n2c1	none
Cc1cncc(C(=O)N[C@@H]2CN(Cc3ccccc3)C[C@H]2CN(C)C)c1	none
CN(Cc1cccnc1)c1ccc2ncc(Nc3ccc(F)cc3)n2n1	none
COc1ccc(OCC(=O)N2CCN(C(=O)c3cccc(OC)c3OC)CC2)cc1	none
FC(F)(F)C1CN(c2ccc3cc(Cl)ccc3n2)CCO1 (centres undefined)	none
CN(C)CCN1CCCN(C(=O)CCc2ccccc2)c2ccccc21	Pf Dd2 growth 7.08µM
O=C1NCCCCCN(C(=O)CN2CCOCC2)[C@H]2CCC[C@@H]12	none
COc1ccc(-c2cc3c(ccn3C)c(C(=O)NCCc3cnc[nH]3)n2)cn1	none
CC(C)c1ccc(CC(=O)N2CCCc3ncc(C(=O)NCc4ccccc4)cc32)cc1	none
O=C(Nc1ccc(C2(C(=O)NCc3ccc(F)cc3)CCCCC2)cc1)C1CC1	none
Cc1ccc2nc(-c3cc(NC(=O)/C=C/c4ccccc4)ccc3Cl)oc2c1	Pf Dd2 growth 11.2µM
CCC1CCCCN1S(=O)(=O)c1ccc(NC(=O)c2cc(=O)c3c(C)cc(C)cc3o2)cc1 (centres undefined)	none
Cc1cccc(-n2nc(C)c(CCC(=O)N3CCSCC3)c2Oc2ccccc2C)c1	Pf Dd2 growth 8.91µM
CCCc1noc(-c2cccn3c(CNC(=O)c4ccc(C)cc4)nnc23)n1	Pf Dd2 growth 12.6µM
COc1ccc(Cl)cc1NC(=O)c1cc2nc(-c3ccc(C)cc3)cc(C(F)(F)F)n2n1	none
CN1CCCC1c1nc(C2CN(C(=O)c3ccoc3)C2)no1 (centres undefined)	none
CC(=O)c1ccc(C(=O)N2CCCC(C(=O)c3cccc(C(F)(F)F)c3)C2)s1 (centres undefined)	none
COCCn1nnnc1C1CC2(CCOCC2)C(=O)N1Cc1ccc(Cl)cc1 (centres undefined)	none
Cn1nccc1CN1CCC(N2CCNC2=O)CC1	none
C[C@@H]1C(=O)O[C@H]2[C@H]1CC[C@@]1(C)Cc3sc(NC(=O)c4ccncc4)nc3[C@@H](C)[C@H]21	none
Clc1ccc(CNc2ncnc3onc(-c4ccc(Cl)cc4)c23)cc1	none
COc1ccc(NC(=O)CSc2nc(-c3ccccc3)c3ccccc3n2)cc1	none
CN(C)c1ccc(C(=O)N2CC[C@@H](CC(=O)O)[C@@H](CCN3CCN(c4ccc(F)cc4)CC3)C2)cc1	none
CCCc1noc(-c2ccn3c(CNC(=O)CCC4CCCC4)nnc3c2)n1	none
O=C1NCc2ccccc2CC12CCCCN2Cc1ccc(O)cc1 (centres undefined)	none
Cc1ccc(NC(=O)c2c(C)oc3ccc(O)c(CN(C)Cc4ccccc4)c23)c(C)c1	Pf Dd2 growth 1.3µM
Cc1cnc(C(=O)NC2C[C@H]3CC[C@@H](C2)N3C(=O)Cc2ccc(F)cc2)cn1 (some centres undefined)	none
O=C(CSc1nc2c([nH]c3ccccc32)c(=O)n1-c1ccccc1)N1CCCCCC1	none
CCOCC(=O)N1CCC2(CC1)CN(C1CCC1)CC2COC (centres undefined)	none
CC1=C(c2ccc(C)c(C)c2)S(=O)(=O)N=C1N1CCC(C(=O)N2CCC(C(N)=O)CC2)CC1	none
Cc1ccc(-n2c(=O)c3cccnc3n2CC(=O)Nc2cc(Cl)ccc2C)cc1	none
